In PubChem BioAssay (NCI):
The panel holds about 83,000 compounds, 20% with a hit somewhere; the sample as a whole holds those more often.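 A percent growth of 40 corresponds to 60% growth inhibition; 0 means no net growth; -100 means all cells died. Active threshold: below 10.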 Activity calls are given as the source filed them.

System: SK-MEL-28 melanoma
Assay: NCI-60 one-dose screen, 48 h (100 = growth as untreated, 0 = no growth, -100 = all killed)
Settings: 10 µM unless noted

Row | Compound | growth
1 | ClCCN(CCCl)Cc1ccc(Nc2ccnc3cc(Cl)ccc23)cc1 | 67.1% (inactive)
2 | N#CCCNc1ccccc1 | 99.8% (inactive)
3 | C[C@]12CCc3sc(NCCc4ccccc4)nc3C1=CC[C@@H]1[C@@H]2CC[C@]2(C)C(=O)CC[C@@H]12 | 83.3% (inactive)
4 | Cc1cnc(/C=C/C(=O)O)cc1-c1cc2c(cc1C)C(C)(C)CCC2(C)C | 41.5% (inactive)
5 | C[C@@H]1CCC2[C@@H](C)[C@H](OC(=O)CCC(=O)NCCNC(=O)Cc3cc(=O)oc4cc(N(C)C)ccc34)O[C@@H]3O[C@]4(C)CC[C@@H]1C23OO4 (some centres not stated) | 57.5% (inactive)
6 | CCN(CCO)C(Cc1ccccc1)c1ccccc1 (configuration not stated) | 101% (inactive)
7 | CC1=C2[C@@H](CC1)[C@]1(C)O[C@@](C(C)C)(C[C@H]1O)[C@H]2OC(=O)C1CC1c1ccccc1 (some centres not stated) | 105% (inactive)
8 | COC(=O)[C@@H](C)C[C@H](Cc1ccccc1)NC(=O)c1nc([C@@H](C[C@H](C(C)C)N(C)C(=O)[C@@H](NC(=O)[C@H]2C[C@H](O)CCN2C)C(C)C)OC(C)=O)sc1C(C)C | 44.8% (inactive)
9 | COc1cc(C=Nc2cc(Cl)cc(Cl)c2)ccc1N(CCCl)CCCl | 104% (inactive)
10 | COC(=O)[C@@H](C)C[C@H](Cc1ccccc1)NC(=O)c1csc([C@@H](C[C@H](C(C)C)N(C)C(=O)[C@@H](NC(=O)[C@H]2CCCN2C)C2CC2)OC(C)=O)n1 | 56.4% (inactive)
11 | NC(=S)c1cn(C2OC(CO)C(O)C2O)c2ncnc(N)c12 (configuration not stated) | -40.3% (active)
12 | O=C(N/N=C/c1ccc(N(CCCl)CCCl)cc1)c1cccc2ccccc12 | 83% (inactive)
13 | Oc1ccc2c3c1OC1[C@@H](O)CC[C@@]4(O)[C@@H](C2)N(CC2CCC2)CC[C@]314 (some centres not stated) | 106% (inactive)
14 | CCOC(=O)[C@@H](C)C[C@H](Cc1ccccc1)NC(=O)c1csc([C@@H](C[C@H](C(C)C)N(C)C(=O)[C@@H](NC(=O)[C@H]2C[C@H](O)CCN2C)C(C)C)OC(C)=O)n1 | 51.1% (inactive)
15 | COC(=O)C12CC(NC(=O)c3csc([C@@H](C[C@H](C(C)C)N(C)C(=O)[C@@H](NC(=O)[C@H]4CCCCN4C)C(C)C)OC(C)=O)n3)(C1)C2 | 62.4% (inactive)
16 | COC(=O)[C@@H](C)C[C@H](Cc1ccccc1)NC(=O)c1csc([C@@H](C[C@H](C(C)C)N(C)C(=O)[C@H](C)NC(=O)[C@H]2CCCCN2C)OC(C)=O)n1 | 58.1% (inactive)
17 | O=C(CCCCCNC1=CC(=O)c2ccccc2C1=O)NCCC[Te]c1ccccc1 | -42% (active)
18 | CC(=O)O[C@H](C[C@H](C(C)C)N(C)C(=O)[C@@H](NC(=O)[C@H]1CCCCN1C)C(C)(C)C)c1nc(C(=O)N[C@@H](Cc2ccccc2)C[C@H](C)C(=O)O)cs1 | 52.6% (inactive)
19 | COc1ccc(/C=C\c2cc(OC)c(OC)c(OC)c2)cc1OCC(=O)Nc1nc2ccc(F)cc2s1 | 69.5% (inactive)

Row | Compound | growth
20 | COc1ccc(C(=O)c2cc(OC)c(OC)c(OC)c2)cc1OC(C)=O | 56.6% (inactive)
21 | C[C@]12C[C@@H](CO)[C@H](O)C[C@@H]1CC[C@@H]1[C@@H]2CC[C@]2(C)[C@@H](O)CC[C@@H]12 | 105% (inactive)
22 | N#CC1(C#N)C(c2ccc(N(CCCl)CCCl)cc2)OC23CCCCC2C1(C#N)C(=N)O3 (configuration not stated) | 111% (inactive)
23 | O=[N+]([O-])c1ccc([Se]C2CCCCC2Cl)c([N+](=O)[O-])c1 (configuration not stated) | 72.6% (inactive)
24 | COc1ccc(-n2c(C)nc3cc(OC)c(OC)cc3c2=O)cc1OC | 109% (inactive)
25 | O=[As](O)(O)c1ccccc1[As](=O)(O)O | 117% (inactive)
26 | COC(=O)[C@@H](C)C[C@H](Cc1ccccc1)NC(=O)c1csc([C@@H](C[C@H](C(C)C)N(C)C(=O)C2(NC(=O)[C@H]3CCCCN3C)CC2)OC(C)=O)n1 | 58.7% (inactive)
27 | CN1C(=O)C23CC4(C56CC78SSC(CO)(C(=O)N7C5Nc5ccccc56)N(C)C8=O)c5ccccc5NC4N2C(=O)C1(CO)SS3 (configuration not stated) | -90.6% (active)
28 | CCNc1nc(Cl)nc(NCC)n1 | 115% (inactive)
29 | COc1ccc(C2=CC(c3ccc(OC)c(OC)c3)c3c(c4ccccc4oc3=O)O2)cc1OC (configuration not stated) | 50.9% (inactive)
30 | COC(=O)[C@H](Cc1ccccc1)NNC(=O)c1csc([C@@H](C[C@H](C(C)C)N(C)C(=O)[C@@H](NC(=O)[C@H]2CCCCN2C)C2CC2)OC(C)=O)n1 | 48.3% (inactive)
31 | Clc1ccc(CSC(Cn2ccnc2)c2ccc(Cl)cc2Cl)cc1 (configuration not stated) | 62.3% (inactive)
32 | C=CC1=C[C@@H]2[C@@H]3O[C@]4(CC[C@H](O4)[C@@H](C)C[C@@H](O)C3=O)C[C@H](O)C3=NCC[C@@]32CC1 | -59.8% (active)
33 | COC1CC2c3ccccc3C1C(C)=[N+]2C (configuration not stated) | 145% (inactive)
34 | Cc1cc(N(CCCl)CCCl)ccc1C=Nc1ccc(-c2csc(Cc3ccccc3)n2)cc1 | 90.5% (inactive)
35 | N/C(=N/N=C/c1ccncc1)N[N+](=O)[O-] | 110% (inactive)
36 | CCN1C(=O)C(=C/C=C/c2ccccc2)C(=O)N(CC)C1=O | 104% (inactive)
37 | CC(=O)O[C@H](C[C@H](C(C)C)N(C)C(=O)[C@@H](NC(=O)[C@H]1CCCCN1C)C(C)C)c1cccc(C(=O)N[C@@H](Cc2ccccc2)C[C@H](C)C(=O)O)n1 | 65% (inactive)
